UGM FP inh: M. tuberculosis UGM enzyme inhibitors, primary screen, biochemical, fluorescence polarization, single point | UDP-galactopyranose mutase (Mycobacterium tuberculosis (strain ATCC 25618 / H37Rv)), … | purified UGM, fluorescence polarization probe displacement | inhibition, % at 10 µM | actives 0.06% (n = 320,000); in the data active means inhibition above about 10%, passing the limit was not always enough; inconclusive means no clear call, values can overlap the other calls
GDH-TPI counter-1: GDH-TPI coupling enzyme inhibitors, primary screen, artefact control for M. tuberculosis FBA inhibitor project, biochemical, absorbance, full deck; actives 1.2% (n = 360,000); inhibition, % at 4.8 µM; GDH-TPI coupled enzyme counterscreen, NADH absorbance; in the data active means inhibition above about 30%;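 further: 0% = DMSO wells and 100% = wells lacking the enzyme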
Rv3671c protease: Rv3671c serine protease inhibitors, primary screen, biochemical, fluorescence polarization, M. tuberculosis H37Rv. P9WHR9. actives 0.048% (n = 320,000). inhibition, % at 5.96 µM; in the data active means inhibition above about 38%;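 further: extracellular domain of Rv3671c used as enzyme; 0% = enzyme with DMSO and 100% = no enzyme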
Mtb FBA inh: Mtb FBA enzyme inhibitors, primary screen, biochemical, fluorescence, strain H37Rv; Fructose-bisphosphate aldolase (Mycobacterium tuberculosis (strain ATCC 25618 / H37Rv)), …; actives 2.3% (n = 360,000); purified M. tuberculosis FBA, fluorescence read-out; AID 588726, 2011; inhibition, % at 1 µM;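 further: 0% = vehicle and 100% = reference inhibitor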
Target sequence (P9WQA3 whole entry, looked up): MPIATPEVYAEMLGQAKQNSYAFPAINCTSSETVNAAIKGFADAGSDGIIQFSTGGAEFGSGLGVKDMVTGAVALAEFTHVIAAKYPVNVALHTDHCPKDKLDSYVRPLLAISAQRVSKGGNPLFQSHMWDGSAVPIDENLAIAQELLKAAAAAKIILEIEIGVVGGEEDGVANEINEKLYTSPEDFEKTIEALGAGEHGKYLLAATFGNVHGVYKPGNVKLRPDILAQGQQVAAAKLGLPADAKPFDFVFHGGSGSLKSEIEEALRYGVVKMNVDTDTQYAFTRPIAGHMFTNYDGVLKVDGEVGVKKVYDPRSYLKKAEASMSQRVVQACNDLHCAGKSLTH
Mtb betalactam: beta-lactam sensitization of Mtb H37Rv, H37Rv; AID 434955, 2010; inhibition, % at 25 µM; M. tuberculosis H37Rv growth with meropenem, percent inhibition; actives 0.27% (n = 330,000); call rule not given here;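 further: growth measured after seven days incubation then overnight dye step; 0% = bacteria only wells and 100% = bacteria with antibiotic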
RecA splice inh: Mtb RecA intein splicing inhibitors, primary screen, biochemical, fluorescence, HTS | Protein RecA (Mycobacterium tuberculosis (strain ATCC 25618 / H37Rv)), P9WHJ3 | cell-free RecA intein splicing | inhibition, % (test concentration not listed) | actives 0.75% (n = 290,000) | AID 2221, 2009; in the data active means inhibition above about 30%; inconclusive means no clear call, values can overlap the other calls;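 further: 0% = vehicle wells and 100% = reference inhibitor control wells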
Mtb FBA confirm: M. tuberculosis aldolase blockers, biochemical, fluorescence, strain H37Rv, confirmation. shares compounds with Mtb FBA inh. purified M. tuberculosis FBA, fluorescence read-out. inhibition, % at 1 µM. actives 78% (n = 5,600);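 further: 0% = vehicle wells and 100% = reference inhibitor wells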
GDH-TPI counter-2: GDH-TPI coupling enzyme inhibitors, artefact control for M. tuberculosis FBA inhibitor project, biochemical, fluorescence, high throughput; shares compounds with Mtb FBA inh; GDH-TPI coupled enzyme counterscreen; inhibition, % at 1 µM; actives 81% (n = 5,600); AID 652141, 2013; in the data active means inhibition above about 10%
* hit, by the source's call; i = inactive; ? = inconclusive; · = no result given; + = active, no number. Sampled rows, rich in hits. Any-hit rate of the full collection: about 4%. Unless noted, no stated cut-off is given here; in the data, active means inhibition above about 27%; inactive means the rest.

SMILES	UGM FP inh	GDH-TPI counter-1	Rv3671c protease	Mtb FBA inh	Mtb betalactam	RecA splice inh	Mtb FBA confirm	GDH-TPI counter-2
Cc1nc(N)nc(N/N=C/c2ccccc2)n1	2	12	-6	-5	-9	-3	·	·
COc1cc(CC(=O)NC(c2ccccc2)c2ccccc2)cc(OC)c1OC	0	7	-1	1	8	-2	·	·
c1ccc2c(N3CCOCC3)nc(N3CCOCC3)nc2c1	2	14	2	110*	-8	3	+	163*
Cc1cc(-c2ccccc2)c2nncn2n1	0	-3	-5	45*	-4	-3	+	+
CCOC(=O)CSc1ccc(-c2nc3ccccc3[nH]2)cn1	0	29	5	13	100	0	·	·
COc1ccc(S(=O)(=O)Nc2nc3c(s2)CCCC3)cc1	0	2	3	56*	-7	0	86*	68*
COc1ccc(-c2c(NC(=O)c3ccco3)oc3c(C)cccc3c2=O)cc1	1	18	6	53*	1	0	2	-2
O=C(Cc1ccc(F)cc1)NCCc1ccccc1	-1	8	1	1	-2	8	·	·
N=c1oc2cc(O)ccc2cc1C(=O)Nc1ccc(Cl)cc1	-1	10	7	103*	93	i	+	+
Cc1noc(-c2ccc(Cl)cc2)c1C(=O)O/N=C(\N)c1ccc(C(C)(C)C)cc1	-3	4	-5	2	-2	6	·	·
FC(F)(F)c1ccc2c(c1)NCC1CCCN21 (stereo not drawn)	2	24	5	45*	7	-4	54*	50*
COc1ccc(N2C(=O)CSC2c2cccc(F)c2)cc1 (stereo not drawn)	1	-5	1	39*	5	1	181*	154*
O=C(O)C1Cn2c(nc3c(c2=O)C2(CCCC2)Cc2ccccc2-3)S1 (stereo not drawn)	1	8	-12	35*	-12	0	-9	-5
COCCCNC(=S)N(CCO)Cc1cc2cc3c(cc2[nH]c1=O)OCO3	-2	21	·	31*	53	0	+	+
CN(C)c1ccc(/C=N/NC(=O)c2ccccn2)cc1	0	25	-3	0	100	3	·	·
Cc1nc(N)sc1C(=O)N/N=C/c1ccccc1[N+](=O)[O-]	3	22	-2	2	5	-2	·	·
CCOCCCn1c(=NC(=O)c2ccc(OC)c(OC)c2)c(C#N)cc2c(=O)n3cccc(C)c3nc21	1	·	9	·	-3	-17	·	·
CC12CCC(C)(c3nc4ccccc4nc31)C2(C)C	-4	5	-12	2	4	-3	·	·
Cn1c(-c2ccc(C#N)cc2)c(C#Cc2ccccc2)c2ccccc21	·	4	·	93*	·	·	50*	34*
Cc1cccc2cc(C#N)c(NCCNS(=O)(=O)c3ccc4c(c3)OCCO4)nc12	0	16	-12	47*	0	-3	125*	93*
O=c1c2ccccc2nc2c3ccccc3c(NCc3ccccn3)nn12	-7	2	-3	79*	2	-7	+	180*
CCOC(=O)c1[nH]c2ccc(OC)cc2c1NC(=O)c1ccccc1C(=O)O	-1	1	5	30*	-6	-4	31*	31*
CC(C)(C)NCc1cccn1-c1sc2c(c1C#N)CCCC2	-2	12	-3	76*	1	1	66*	52*
Cc1ccc(-c2nc3ncccc3o2)cc1NC(=O)Cc1ccc(Cl)cc1	1	-1	0	-3	-7	2	·	·
CN(C)c1nc(OCCNC(=O)COc2ccccc2Cl)nc(N(C)C)n1	1	15	-1	55*	-3	1	+	189*
SMILES	UGM FP inh	GDH-TPI counter-1	Rv3671c protease	Mtb FBA inh	Mtb betalactam	RecA splice inh	Mtb FBA confirm	GDH-TPI counter-2
CCCC1Cc2c(sc3ncnc(N)c23)CO1 (stereo not drawn)	1	2	0	28*	5	-2	142*	121*
CSc1ncccc1C(=O)OCC(=O)NCc1cccs1	4	14	-2	4	-5	·	·	·
CC(Oc1ccccc1Cl)C(=O)Nc1ccc(S(=O)(=O)N2CCOCC2)cc1 (stereo not drawn)	·	-4	·	-2	·	·	·	·
O=C1c2ccccc2[C@@H]2C[C@@H](O)[C@H](Nc3cccc(C(F)(F)F)c3)CCN12	·	-5	·	-3	·	·	·	·
CSc1nsc(SC)c1CO	-1	-7	-2	39*	3	-2	2	-8
COC(=O)c1cc(-c2c(C)oc3cc(O)ccc3c2=O)c(C)o1	-1	29	-1	76*	3	0	29*	32*
Nc1nc(N2CCN(C(=O)c3ccco3)CC2)nc2ccccc12	4	-3	-5	45*	-5	-2	7	-4
Cc1ccc2nc(-c3ccncc3)c(Nc3ccccc3)n2c1	3	6	-1	3	-2	-1	·	·
O=C(Cn1c2ccc(F)cc2c2nc3n(c(=O)c21)CCS3)NCC1CCCO1 (stereo not drawn)	0	9	-19	30*	-10	0	62*	55*
Nc1ccc(C#Cc2c(-c3ccsc3)oc3ccc(N4CCOCC4)cc23)cc1	-5	22	11	41*	70	2	102*	75*
CC(=O)NC(=S)Nc1ccc(-c2nc3ccc(C)cc3s2)cc1	3	5	-5	6	54	-4	·	·
CCCn1c(=N)c(C(=O)NCc2ccc3c(c2)OCO3)cc2c(=O)n3cccc(C)c3nc21	-1	1	-5	4	93	-20	·	·
COC(=O)c1ccc(/C=N/Nc2nc(-c3ccccc3)cs2)cc1	-3	26	15	0	2	-3	·	·
Cc1ccc(S(=O)(=O)N2CCCC(C(=O)N3CCN(c4ccccc4)CC3)C2)cc1 (stereo not drawn)	1	-4	-6	3	2	1	·	·
O=C(COC(=O)c1cccc(S(=O)(=O)N2CCN(c3ccc(F)cc3)CC2)c1)NCC1CCCO1 (stereo not drawn)	1	9	0	-2	-5	1	·	·
COc1ccc(OC)c(/C=N/NC(=O)CSc2cc(C)nc3c(OC)cccc23)c1	2	9	0	30*	2	12	50*	35*
CN(C)c1ccc(-c2n[nH]c(=S)n2-c2ccccc2)cc1	-1	3	4	23	14	-1	·	·

Screening results from PubChem.
